The values that follow come from PubChem BioAssay AID1347165 (National Center for Advancing Translational Sciences (NCATS), 2019).

Screen size: about 220,000 compounds; about 5,700 (2.6%) were called active. Another 18% or so got no clear call; they are omitted. Calls follow the shape of the dose curve; as a rule, active = well fitted inhibition curve with a large enough effect; inconclusive = small, poorly fitted or top-dose-only effect; inactive = no such curve, though single readings can be large or run the other way. What follows is part of a selection rich in actives, with near analogues and random picks from the rest. A call without a number means that no potency is given here.
Potency is read from the fitted curve at half-maximal effect.

Chain of Lysine-specific demethylase 5B (Homo sapiens) (Q9UGL1 whole entry, looked up): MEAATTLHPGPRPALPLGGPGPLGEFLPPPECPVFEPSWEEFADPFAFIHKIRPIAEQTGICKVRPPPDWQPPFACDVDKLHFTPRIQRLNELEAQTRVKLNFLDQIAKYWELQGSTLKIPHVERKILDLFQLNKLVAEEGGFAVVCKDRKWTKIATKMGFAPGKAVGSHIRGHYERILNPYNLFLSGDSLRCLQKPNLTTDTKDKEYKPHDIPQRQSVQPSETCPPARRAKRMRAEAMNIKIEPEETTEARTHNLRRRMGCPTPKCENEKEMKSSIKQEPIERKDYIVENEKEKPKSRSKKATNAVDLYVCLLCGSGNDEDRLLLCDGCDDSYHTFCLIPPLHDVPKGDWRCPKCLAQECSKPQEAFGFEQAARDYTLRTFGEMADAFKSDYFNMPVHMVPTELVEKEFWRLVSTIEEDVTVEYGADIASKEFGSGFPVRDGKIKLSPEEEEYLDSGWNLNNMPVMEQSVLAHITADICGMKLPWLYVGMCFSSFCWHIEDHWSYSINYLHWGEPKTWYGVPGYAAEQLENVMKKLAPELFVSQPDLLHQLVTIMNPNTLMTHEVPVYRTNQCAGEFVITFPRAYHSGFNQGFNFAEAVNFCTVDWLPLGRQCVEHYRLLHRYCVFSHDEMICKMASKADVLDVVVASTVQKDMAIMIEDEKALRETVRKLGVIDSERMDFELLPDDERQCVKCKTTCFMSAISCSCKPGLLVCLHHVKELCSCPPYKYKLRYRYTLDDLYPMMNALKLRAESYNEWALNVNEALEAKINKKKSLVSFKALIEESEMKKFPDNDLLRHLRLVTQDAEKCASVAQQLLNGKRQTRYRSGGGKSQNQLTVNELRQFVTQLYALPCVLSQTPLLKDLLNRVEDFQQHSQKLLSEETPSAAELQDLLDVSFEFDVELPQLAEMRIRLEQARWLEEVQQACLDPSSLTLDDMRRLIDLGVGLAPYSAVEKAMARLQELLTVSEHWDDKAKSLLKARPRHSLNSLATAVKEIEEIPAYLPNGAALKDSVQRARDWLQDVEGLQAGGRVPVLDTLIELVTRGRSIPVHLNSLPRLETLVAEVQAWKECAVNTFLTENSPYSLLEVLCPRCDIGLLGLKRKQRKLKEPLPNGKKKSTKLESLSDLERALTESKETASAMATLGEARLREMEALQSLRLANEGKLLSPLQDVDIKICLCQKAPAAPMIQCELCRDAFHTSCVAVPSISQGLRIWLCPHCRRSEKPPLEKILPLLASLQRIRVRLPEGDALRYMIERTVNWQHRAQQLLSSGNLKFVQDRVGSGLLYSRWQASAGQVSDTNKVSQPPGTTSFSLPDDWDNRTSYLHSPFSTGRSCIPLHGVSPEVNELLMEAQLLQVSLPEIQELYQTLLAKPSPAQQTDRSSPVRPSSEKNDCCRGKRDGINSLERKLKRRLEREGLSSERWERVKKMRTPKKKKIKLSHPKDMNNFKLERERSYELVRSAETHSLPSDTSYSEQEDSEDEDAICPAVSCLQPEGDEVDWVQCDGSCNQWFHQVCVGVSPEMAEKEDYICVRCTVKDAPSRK

For the experiment, the target named is Lysine-specific demethylase 5B (Homo sapiens) (UniProt Q9UGL1). Nature of the experiment: Primary screen for KDM5B Histone Demethylases FDH-coupled qHTS. Also: nearly all actives have a fitted effect of over 70% in size. The conditions noted are these: FDH-coupled NADH fluorescence (FDH is formaldehyde dehydrogenase); series mostly up to 57.7 µM. From the text:
Assay Submitter (PI): Qin Yan, Ph.D. (Yale University) and Xiaodong Cheng, Ph.D. (MD Anderson) This project was funded as part of the NCI NEXT Program and Chemical Biology Consortium (CBC) The histone demethylases, KDM5A and KDM5B catalyze the demethylation of lysine 4 on histone H3 (H3K4me3/2). They are overexpressed in a variety of cancers and have been implicated in cancer cell growth, metastasis, drug resistance, and tumor growth. KDM5A is amplified and overexpressed in breast and gastric cancer; and is translocated in leukemia. While KDM5B is highly expressed in human mammary tumors and breast cancer cell lines, but not in normal adult breast tissue. Moreover, knockdown of KDM5B leads to upregulation of tumor suppressor genes, including BRCA1. The goal of this project is to employ qHTS to identify selective small molecule inhibitors of KDM5A/B demethylase activity to better understand the role of KDM5 in cancer and to develop novel therapies. We employed an FDH-coupled assay previously reported by Sakurai et al. to monitor in vitro KDM5 demethylase activity. Compounds showing dose response inhibition are re-acquired, validated, and tested for non-specific interference with the formaldehyde dehydrogenase (FDH) counterscreen. True inhibitors are validated using an AlphaLisa secondary screen, which employs an H3K4(me2-1)-specific antibody to monitor demethylation of a biotin-tagged H3K4(me3) peptide substrate. Inhibitors are profiled against KDM4A and KDM6A AlphaLisa counterscreens to determine level of demethylase specificity; and against the TruHits counterscreen to eliminate non-specific inhibitory activity on the AlphaLISA detection method. Selective inhibitors identified from the primary and secondary screening are tested in cells using immunofluorescence to monitor global H3K4 tri-methylation as a measure of KDM5A/B inhibition. Early Translation Branch (ETB) National Center for Advancing Translational Sciences (NCATS), Rockville, MD National Institute of Health (NIH), Bethesda, Maryland [1] Sakurai, M et al. A miniaturized screen for inhibitors of Jumonji histone demethylases. Mol Biosyst. 2010 Feb;6(2):357-64. doi: 10.1039/b912993f. Epub 2009 Oct 8.
Materials: 1536-well Black, solid bottom, medium binding assay plate is purchased from Greiner Bio-one. The enzymes (KDM5B) and substrate (H3K4me3/2) are provided by the principal investigators. The buffer for this assay is composed of 50mM HEPES at pH 7.5 with 0.01% Tween-20. FDH coupled Demethylase qHTS protocol: Three microliter enzyme mix (buffer + 200nM KDM5BDeltaAP final concentration) is dispensed into the assay plate using the BioRAPTR Flying Reagent Dispenser (FRD; […]). Compound (at various final concentration) and control solution is pin transferred to the assay plate using the Kalypsys 1536-pin tool apparatus. The assay plate is incubated for 10 min at room temperature followed by addition of 1uL substrate mix (buffer + 100uM ascorbic acid, 50uM ferrous ammonium sulfate, 12.5uM H3K4Me3, 25uM a-ketoglutarate, 0.25 mM NAD+, 0.25 U/mL formaldehyde dehydrogenase using the FRD yielding a total reaction volume of 4 uL. Initial fluorescence (Read1) is detected using the PerkinElmer ViewLux plate reader equipped with 340 nm excitation and 450 nm emission filters. The final fluorescence (Read2) signal is obtained after 30 min of room temperature incubation. Delta RFU is calculated (Read2 - Read1) and is used to generated dose response curves.
Regarding `O=C(NCCN1CCCCC1)C(=O)Nc1cccc2[nH]ccc12`, the Potency result is “inactive”.
In the case of `CN1CCC(N2CC[C@H](c3nc4ccccc4s3)C2)CC1` it was 28.2 µM (active); in that of `COc1ccc(NC(=O)CN(C)c2nc(CN3CCOCC3)nc3sc(C)c(C)c23)cc1`, “inactive”.
In the case of `CCOc1ccccc1NC(=O)Cn1nnc(C(=O)NCc2cccs2)c1N` it was “inactive”; in that of `Cc1ccc(Nc2nnc(-c3ccc(C)c(S(N)(=O)=O)c3)c3ccccc23)c(C)c1`, “inactive”.
As for `Cc1nn(C)c2nc(OC(C)C(=O)Nc3ccccc3F)cc(-c3ccccc3)c12` (stereo unspecified), the Potency result is “inactive”.
As for `N#Cc1c(N)n[nH]c1CCCNc1nc(-c2ccncc2)nc2ccccc12`, the entry is “inactive”; as for `O=C(Cn1nc2c(cc1=O)CCCC2)Nc1cc(C(F)(F)F)ccc1Cl`, “inactive”.
In the case of `O=c1cc(N2CCOCC2)oc2c(NCc3ccncc3)nccc12` it was 35.5 µM (active); in that of `CCCCCCCCOc1ccc(C(=O)c2ccccc2O)c(O)c1`, “inactive”; in that of `CCOc1ccc(-c2cc3c(=O)n(CC(=O)NCc4ccc(OC)cc4)ccn3n2)cc1`, “inactive”.
On to `O=C(Cn1ccn2nc(-c3ccc(F)cc3)c(CO)c2c1=O)NC1CCCC1`, for which the Potency entry is “inactive”.
As for `CCCC(=O)Nc1ccc2c(c1)nc(CCNC(=O)c1ccco1)n2C`, the entry is “inactive”.
As for `Cc1ccc2c(C(=O)O)cc(NC(=O)C(C)C)cc2n1`, the figure is 20 µM (active); as for `CCn1cc(-c2ccccc2)cc1C(=O)NCc1ccccn1`, “inactive”.
Consider `COc1ccc(NC(=O)c2cc3c(N(C)Cc4ccccc4)nc(C)cn3n2)cc1F`, for which the Potency was 17.8 µM (active).
In the case of `Cc1ccccc1NC(=S)NNC=O` it was “inactive”; in that of `COCC(=O)Nc1ccc2c(c1)CN(Cc1ccccc1F)C(=O)C(C)O2` (stereo unspecified), “inactive”; in that of `COc1cccc(S(=O)(=O)NCc2ccc(C(=O)NCc3ccccn3)cc2)c1`, “inactive”.
In the case of `CNC(=O)[C@@H](Cc1ccccc1)N1CCC[C@H]1C(=O)N1CCC1` it was 28.2 µM (active); in that of `CN(CCc1ccccn1)C(=O)c1ccc(OC2CCN(CCc3ccccc3)CC2)cc1`, “inactive”; in that of `N#CC(C#N)=C(Nc1ccc(Oc2ccccc2)cc1)C(F)(F)C(F)(F)F`, “inactive”.
Consider `COc1ccc(NC(=O)O[C@@H]2CO[C@H]3[C@@H]2OC[C@@H]3NC(=O)C2CCCCC2)cc1`, for which the Potency result is “inactive”.
In the case of `CN(C)C(=O)c1cccnc1OC1CCN(C(=O)Cc2ccc(Cl)cc2)C1` (stereo unspecified) it was “inactive”.
For the compound `CCn1c2c(c(=O)n1Cc1ccccc1)CCN(C(=O)Cc1ccc3c(c1)OCO3)C2`, the Potency entry is “inactive”.
On to `Cc1cc(Nc2ccccc2)n2nc(Cc3ccc(Cl)cc3)nc2n1`, for which the Potency result was “inactive”.
As for `Cc1cc(CNC(=O)c2ccc(-c3ccccc3Cl)o2)n(C)n1`, the figure is 20 µM (active).
In the case of `C=CCOc1cccc(NC(=O)c2ccccc2Cl)c1` it was “inactive”.
As for `COc1ccc(Nc2cc(C(=O)N3CCOCC3)c3ccccc3n2)cc1`, the entry is “inactive”; as for `Cc1nc(Cc2nn3c(-c4cc(Cl)ccc4F)nnc3s2)cs1`, “inactive”.
In the case of `COc1cccc(CNC(=O)CC(C)CC(=O)O)c1` (stereo unspecified), the Potency result is “inactive”.
As for `CCOc1cccc2cc(-c3cc(=O)oc4cc(OC(=O)N5CCOCC5)ccc34)c(=O)oc12`, the entry is “inactive”; as for `COc1cccc(-c2noc(CC3CCN(C(=O)c4ccc(F)cc4)CC3)n2)c1`, “inactive”; as for `CCn1ccnc1CN(C)C1CCCN(CCc2ccccc2)C1` (stereo unspecified), “inactive”.
As for `CC1(C)CC(=O)C/C(=N/NC(=O)c2ccccc2Br)C1`, the entry is “inactive”; as for `COc1ccc(NC(=O)CCCC2CCCCC2)c(OC)c1`, “inactive”.
As for `Cc1nc2ncccn2c1C(=O)N[C@@H]1CCOC[C@H]1Oc1ccccn1`, the figure is 31.6 µM (active); as for `Cc1cc(C(=O)NCCc2ccc(Cl)cc2)c(C)o1`, “inactive”.
For the compound `CN(C)c1cccc(-c2cnc(Nc3ccc(N4CCOCC4)cc3)c3c2CCO3)c1`, the Potency is 35.5 µM (active).
On to `CC(NC(=O)c1ccco1)c1ccc(-c2ccccc2)cc1` (stereo unspecified), for which the Potency result is “inactive”.
As for `Cc1cc(NC(=O)Nc2c(C3=CCCCC3)c(C)nn2C)ccc1Br`, the entry is “inactive”; as for `Cc1c(C)n2c3c(=O)[nH]c(=O)n(C)c3nc2n1CCN1CCN(Cc2ccc(F)cc2)CC1`, “inactive”; as for `COc1ccc(CNC(=O)N[C@@H]2CN(c3ccncn3)C[C@H]2CN(C)C)cc1`, “inactive”.
As for `CN(C)C(=O)NC1CCN(c2nc3ncccc3o2)CC1`, the figure is 31.6 µM (active); as for `Cc1nc(-c2ccccc2)n(CC(=O)NCc2ccc(F)cc2)c(=O)c1CCO`, “inactive”; as for `Cc1cccc(C(C(=O)N2CCN(S(=O)(=O)N(C)C)CC2)N(C)C)c1` (stereo unspecified), “inactive”.
`CCc1nc2nccc(-c3ccco3)n2n1`: the Potency was 28.2 µM (active).
For the compound `CC(C)c1ccc(/C=C(/C#N)c2nc3ccccc3[nH]2)cc1`, the Potency result was “inactive”.
As for `COc1ccc(CNC(=O)CN(Cc2ccccc2Cl)C(=O)c2csnn2)cc1`, the entry is “inactive”.
As for `COc1ccc(F)cc1-c1ncc2c(n1)OCCN(CC1CC1)C2=O`, the figure is 35.5 µM (active); as for `CC(=O)N1CCN(C(=O)CCC(=O)N2CCC(c3noc4cc(F)ccc34)CC2)CC1`, “inactive”.
